Over roughly 18,000 sequences, “TetR repression strength (sort-seq, GFP reporter)” has its median near 0.23; the highest 2% begin near 0.68. What follows is part of a selection rich in the highest values, with near analogues and random picks from the rest.
Target: TetR (class B, Tn10) (UniProt P04483)
Experiment: TetR repression strength (sort-seq, GFP reporter) (relative to tetO2 = 1); higher = stronger repression
Conditions: E. coli
How it was run: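 In LB with 50 µg/mL chloramphenicol, E. coli SIG10-MAX holding a low-copy library with eight randomized operator positions between a constitutive promoter and sfGFP, plus constitutive TetR, grew for 5 h at 37 °C. FACS then sorted 10^6 cells into 13 fluorescence bins for Illumina sequencing of each bin. Repression strength equals the top bin index plus one less the read-weighted mean bin, normalized to the unaltered operator. Values from three independent transformations were averaged when reads were ≥30 in every replicate and the CV was ≤0.5.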

Chain of TetR (class B, Tn10) (P04483 whole entry): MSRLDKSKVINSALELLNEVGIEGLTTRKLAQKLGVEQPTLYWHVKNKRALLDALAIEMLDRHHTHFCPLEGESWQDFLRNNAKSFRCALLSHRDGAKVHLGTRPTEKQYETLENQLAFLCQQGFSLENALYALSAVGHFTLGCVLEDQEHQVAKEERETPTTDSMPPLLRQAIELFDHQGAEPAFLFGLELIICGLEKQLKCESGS

Sequence	TetR repression strength
TCCCGGTCAGTGACCGAGA	0.715
TCCCAACAAGTGAGTGAGA	0.42
TCCCTGCAAGTTTCGGAGA	0.0543
TCCCAATCAGTGAGAGAGA	0.538
TCCCCAGGAGTCCGGGAGA	0.332
TCCCTATAAGTCGTCGAGA	0.307
TCCCAGTAAGTCAGAGAGA	0.066
TCCCCGTGAGTTGGAGAGA	0.319
TCCCTTGTAGTCCGGGAGA	0.387
TCCCGTTCAGTCTCAGAGA	0.307
TCCCGTCGAGTGAACGAGA	0.242
TCCCAAGGAGTGATAGAGA	0.977
TCCCTCCCAGTGTCGGAGA	0.295
TCCCCAGTAGTGTAAGAGA	0.139
TCCCTAACAGTCCACGAGA	0.205
TCCCATTAAGTGATCGAGA	0.344
TCCCGGACAGTGCCAGAGA	0.402
TCCCGCTTAGTCCGTGAGA	0.183
TCCCTAGAAGTCCTAGAGA	0.0793

Sequence	TetR repression strength
TCCCTAAAAGTACAGGAGA	0.262
TCCCGGTAAGTGATAGAGA	0.609
TCCCGGGGAGTGCAGGAGA	0.176
TCCCTATCAGTGATGGAGA	0.999
TCCCTAGTAGTTGTGGAGA	0.283
TCCCGTCAAGTACGCGAGA	0.196
TCCCTTTGAGTCTTTGAGA	0.181
TCCCTCTCAGTTGTTGAGA	0.357
TCCCGGTGAGTGAAAGAGA	0.347
TCCCTCAGAGTGGACGAGA	0.314
TCCCTTGGAGTGGTAGAGA	0.172
TCCCGGAGAGTGCTGGAGA	1.07
TCCCAACGAGTCGACGAGA	0.696
TCCCTCAGAGTGTTAGAGA	0.248
TCCCTTCTAGTTCTGGAGA	0.402
TCCCGAGCAGTTGGTGAGA	0.317
TCCCGAGTAGTTATCGAGA	0.34
TCCCTAACAGTGAATGAGA	0.46
TCCCGATCAGTGACAGAGA	0.742

Sequence	TetR repression strength
TCCCTGGTAGTGACCGAGA	0.116
TCCCTCTTAGTAAAAGAGA	0.342
TCCCACCGAGTGTTGGAGA	0.286
TCCCTTCCAGTTCTGGAGA	1.04
TCCCAATCAGTCCGCGAGA	0.295
TCCCAGACAGTACTCGAGA	0.444
TCCCTAGGAGTACGAGAGA	1.01
TCCCAGCAAGTAGGGGAGA	0.289
TCCCATTCAGTGATAGAGA	0.707
TCCCAAGGAGTGGTAGAGA	1.18
TCCCAGTGAGTTGCCGAGA	0.212
TCCCTATTAGTGAGTGAGA	0.762
TCCCGCCGAGTAGTCGAGA	0.18
TCCCGGCGAGTAGAGGAGA	0.248
TCCCAGACAGTGATAGAGA	0.384
TCCCGGAGAGTTACAGAGA	0.245
TCCCGCTGAGTCGGCGAGA	0.15
TCCCGAAGAGTGTTGGAGA	0.268
